# tim23-1 inh – growth inhibitors of tim23-1 mutant yeast; inhibition, % at 20 µM; 330,000 compounds, 1.3% hits; S. cerevisiae tim23-1 growth, BacTiter-Glo luminescence, 24 h;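 active means growth inhibition of the mutant yeast at or above 50%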;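 further: temperature-sensitive mutant grown at 25 °C; plate controls were DMSO-treated mutant yeast for no effect and medium wells lacking yeast for full effect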
# NALP3 yeast inh – blocks the NALP3 inflammasome reconstituted in yeast. Yeast reconstituted NLRP3/ASC/caspase-1, beta-gal luminescence, 24 h. inhibition, % at 10 µM. 330,000 compounds, 0.39% hits. AID 2825;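 active means inhibition of 50% or more; inactive means inhibition below 50%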;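 further: plate controls were induced DMSO wells for no effect and uninduced yeast grown without galactose for full effect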
# tim10-1 inh – tim10-1 yeast growth inhibition | AID 463190 | 330,000 compounds, 2.2% hits | S. cerevisiae tim10-1 ts strain growth, BacTiter-Glo, 24 h | inhibition, % at 20 µM;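 active means inhibition of at least 40%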;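 further: mutant grown at 25 °C; 0% = DMSO wells with yeast and 100% = wells holding no yeast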
# TIM10 inh – TIM10 yeast growth inhibition | S. cerevisiae TIM10 strain growth, BacTiter-Glo luminescence, 24 h | inhibition, % at 10 µM | 330,000 compounds, 1.4% hits | AID 463195;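 active means inhibition of 40% or more at the single tested concentration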;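 further: wild-type TIM10 isogenic control strain grown at permissive 25 °C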
# NALP1 inh – blocks the NALP1 inflammasome reconstituted in yeast; 280,000 compounds, 0.61% hits; S. cerevisiae NALP1/ASC/caspase-1 growth, X-gal OD620, 72 h; inhibition, % at 10 µM; in the data active means inhibition mostly above about 24%, no sharp cut-off; inactive means mostly below about 32%
# tim10-1 conf – tim10-1 yeast growth inhibition, confirmed; 7,400 compounds, 56% hits; shares compounds with tim10-1 inh; S. cerevisiae tim10-1 ts strain growth, BacTiter-Glo, 24 h; inhibition, % at 20 µM; AID 463213;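 active means inhibition of yeast growth at or above a set limit in either of two repeat tests at 20 µM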;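 further: tim10-1 mutant grown at permissive 25 °C to find synthetic lethal compounds; 0% = DMSO yeast wells and 100% = medium wells without yeast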
# An asterisk follows results filed as active; nt = no result given. Most compounds without a hit are left out; they make up all but 4.1% or so of the library.
SMILES,tim23-1 inh,NALP3 yeast inh,tim10-1 inh,TIM10 inh,NALP1 inh,tim10-1 conf
COc1ccc(-n2cnnc2SCC(=O)c2cc(C)n(Cc3cccs3)c2C)cc1,21,6,44*,25,8,23
CN1CC(c2ccc(C#N)cc2)C2(COc3ccccc3C2=O)C12C(=O)Nc1ccccc12 (stereo not given),48,0,40*,38,3,40*
COc1ccc(/C=N/n2c(=S)n(C)c3ccccc32)cc1OC,41,-7,43*,37,12,30*
COc1ccc2c(c1)/C(=N/OC(=O)c1cccs1)CCC2,34,6,52*,19,1,41*
CNC(=S)N/N=C/c1ccc(-c2ccc(Cl)c([N+](=O)[O-])c2)o1,-8,22,7,3,13,nt
CC1CCN(c2ccc3c(c2)S(=O)(=O)c2ccccc2C3=O)CC1,41,7,35,20,nt,nt
COc1ccc(Cc2nn3c(-c4ccccc4OC)nnc3s2)cc1,-5,-1,-13,-31,1,nt
Cc1noc(C)c1CC(=O)N1CCCC(C(=O)c2ccc(C(C)(C)C)cc2)C1 (stereo not given),16,13,41*,30,-6,22
COCC(=O)Nc1sc2c(c1C(=O)OC)C(C(=O)OC)CC2 (stereo not given),14,11,43*,-6,-5,7
O=C(Nc1ccccc1N1CCOCC1)c1ccco1,-1,-21,-5,11,-2,nt
Cc1cccc(C(=O)Oc2ccc(/C=N/NC(=O)Cc3ccc([N+](=O)[O-])cc3)cc2)c1,-8,3,-2,-12,2,nt
COc1ccc2nc(C)cc(N3CCC(C(N)=O)CC3)c2c1,-4,-8,11,-8,7,nt
CCCCN(C(=O)c1c(CC)noc1C)c1c(N)n(CCCC)c(=O)[nH]c1=O,-4,10,-26,-3,nt,nt
Oc1ccc(Br)cc1-c1cc(-c2ccc(Cl)cc2)n[nH]1,15,21,36,16,-34,nt
Cc1ccc(S(=O)(=O)NCc2ccc(C(=O)N3CCc4ccccc4C3)cc2)cc1,38,11,47*,28,13,28
Cc1[nH]c(=O)nc(SCc2ccc(Cl)c(Cl)c2)c1C#N,-1,10,-11,-12,23,nt
Cc1cc(O)c(C(=O)/C=C/c2cccc([N+](=O)[O-])c2)c(=O)o1,9,20,12,15,nt,nt
CCOc1ccc(/C=C2\CCc3ccccc3C2=O)cc1,17,32,24,20,23,nt
CCC1CCCCN1C(=O)CSc1nnc(CNC(=O)c2c(F)cccc2Cl)o1 (stereo not given),10,6,-5,0,-20,nt
CNc1sc(C(=O)c2ccc(F)cc2)c(N)c1-c1nc2ccccc2s1,42,38,41*,35,0,23
COc1ccc(C(C)=O)cc1COC(=O)c1ccc(C)c(S(=O)(=O)N2CCOCC2)c1,20,10,5,13,nt,nt
CCC(CC)COC(=O)C1=C(C)NC(=O)NC1c1ccc2c(c1)OCO2 (stereo not given),8,5,-16,-12,-9,nt
CN(Cc1ccccc1)C(=O)CSc1nc2c(c(C(F)(F)F)n1)CCc1ccccc1-2,22,12,44*,4,nt,21
CN1CCN(c2cc(N3CCc4ccccc4C3)c(F)cc2[N+](=O)[O-])CC1,34,15,48*,30,20,39*
Clc1ccccc1/C=C/c1ccnc2ccccc12,37,28,44*,13,21,26
SMILES,tim23-1 inh,NALP3 yeast inh,tim10-1 inh,TIM10 inh,NALP1 inh,tim10-1 conf
O=C(NN1CCN(Cc2ccccc2)CC1)c1ccc(N2CCOCC2)c([N+](=O)[O-])c1,17,25,-4,-15,-1,nt
CN(C)CCCN(C(=O)c1cc2cc([N+](=O)[O-])ccc2s1)c1nc2cc3c(cc2s1)OCCO3,9,17,79*,30,nt,27*
CSc1nc2ccc(NS(=O)(=O)c3ccccc3F)cc2s1,35,17,22,24,16,nt
COc1ccc(C)cc1NC(=S)NNC(=O)c1ccccc1Cl,23,6,44*,29,-15,48*
Brc1ccc(-c2nn3c(Cc4ccccc4)nnc3s2)o1,20,23,42*,23,-3,11
O=C(O)Cc1ccc(N=Cc2c(O)ccc3ccccc23)cc1,34,3,-9,20,29,nt
O=C1/C(=C/c2ccccc2Cl)SC(=S)N1CCC(=O)N1CCCCC1CCO (stereo not given),49,11,46*,29,16,28
CC(=O)COC(=O)c1cc(-c2ccc(C)cc2)nc2ccccc12,25,21,37,35,12,nt
COc1ccc(Cl)cc1NC(=O)CN(C)C(=O)C12CC3CC(CC(Cl)(C3)C1)C2,50,6,43*,27,7,34*
O=C1Nc2ccc(Br)cc2C1(O)c1ccccc1 (stereo not given),11,15,21,0,-1,nt
O=C(O)c1ccc(Nc2nc(-c3ccc([N+](=O)[O-])cc3)nc3ccccc23)cc1,-7,22,-8,-9,23,nt
Cc1cccc(NC(=S)NC(=O)c2cccs2)n1,47,10,45*,21,-13,31
COc1ccccc1N1CCN(C(=O)c2ccc(-c3ccccc3)cc2)CC1,31,12,41*,28,-51,27
O=C(Nc1nnc(C2CCCCC2)s1)c1ccco1,32,13,45*,24,20,35*
COc1ccc2[nH]c(=O)c(CN(C3CCCCC3)C(c3nnnn3Cc3ccco3)C(C)C)cc2c1 (stereo not given),29,22,41*,20,3,16
CCCCCC(=O)Nc1nc(C)c(-c2csc(Nc3ccc(Cl)cc3)n2)s1,21,12,41*,28,-4,26
COc1ccc(-c2nc(CSCC(=O)NC3CCCc4ccccc43)c(C)o2)cc1OC (stereo not given),29,2,41*,21,-2,11
CC1C(=O)C(C)C(c2ccc(Br)cc2)NC1c1ccc(Br)cc1 (stereo not given),45,5,48*,9,-11,12
O=C(Nc1ccc(F)cc1)c1ccc2c(=O)n3c(nc2c1)CCCCC3,14,29,-9,11,0,nt
CCc1nc2ccc(C(=O)N3CCN(c4cccc(C(F)(F)F)c4)CC3)cc2nc1CC,38,10,42*,22,-3,19
C=CC(C)(C)c1c(O)c(CC=C(C)C)c(O)c2c(=O)c3ccc(O)c(O)c3oc12,43,-4,44*,-1,nt,29*
CCCCCC(=O)Nc1ccc(Cl)cn1,7,8,-8,-8,21,nt

# Screens as filed in PubChem.
